# Key:
# Experiment in all cases: DAPPL (digital affinity profiling via proximity ligation, sequencing); 10 mM Tris-HCl pH 7.5, 50 mM NaCl, 1 mM DTT, 4% glycerol, room temperature, 30 min; GST-TFs on glutathione beads, 16-mer random dsDNA library, 0.1% formaldehyde crosslink after washing; high values mean tight binding
# [1] = target: T1, FLI1 (Homo sapiens, UniProt Q01543 1-452); settings: protein: recombinant; tags: N-terminal GST; dsDNA, one strand shown
# T1 sequence: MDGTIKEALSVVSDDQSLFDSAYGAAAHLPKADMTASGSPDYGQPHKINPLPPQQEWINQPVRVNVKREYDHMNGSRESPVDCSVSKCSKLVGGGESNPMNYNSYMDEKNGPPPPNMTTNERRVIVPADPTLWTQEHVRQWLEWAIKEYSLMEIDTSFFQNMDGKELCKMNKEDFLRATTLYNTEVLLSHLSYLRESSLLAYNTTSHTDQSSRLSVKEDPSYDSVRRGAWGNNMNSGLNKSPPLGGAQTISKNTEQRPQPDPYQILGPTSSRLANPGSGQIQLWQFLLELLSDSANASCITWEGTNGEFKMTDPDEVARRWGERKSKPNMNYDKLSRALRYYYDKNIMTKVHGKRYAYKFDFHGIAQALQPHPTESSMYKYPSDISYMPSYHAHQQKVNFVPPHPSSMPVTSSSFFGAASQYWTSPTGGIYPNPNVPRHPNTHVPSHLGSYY
# In short: (§1)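 Human transcription factors carrying a GST fusion were produced in yeast, bound to glutathione beads, tagged with DNA barcodes and pooled together with a tag-only sample. Each pool was held with 200 nmole of a random double-stranded 16-mer DNA library in Tris/NaCl/DTT/glycerol buffer for 30 min at room temperature, then washed, crosslinked in 0.1% formaldehyde, proximity-ligated with BsaI/T4 ligase (1 h, 37 °C), PCR-amplified and sequenced on an Illumina NextSeq500. Binding signal is the read frequency of each hexamer for a given factor divided by its frequency in the tag-only sample.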
# [2] = target: T2, ELK1 (Homo sapiens, UniProt P19419 1-428); settings: protein: recombinant; tags: N-terminal GST; dsDNA, one strand shown
# T2 sequence: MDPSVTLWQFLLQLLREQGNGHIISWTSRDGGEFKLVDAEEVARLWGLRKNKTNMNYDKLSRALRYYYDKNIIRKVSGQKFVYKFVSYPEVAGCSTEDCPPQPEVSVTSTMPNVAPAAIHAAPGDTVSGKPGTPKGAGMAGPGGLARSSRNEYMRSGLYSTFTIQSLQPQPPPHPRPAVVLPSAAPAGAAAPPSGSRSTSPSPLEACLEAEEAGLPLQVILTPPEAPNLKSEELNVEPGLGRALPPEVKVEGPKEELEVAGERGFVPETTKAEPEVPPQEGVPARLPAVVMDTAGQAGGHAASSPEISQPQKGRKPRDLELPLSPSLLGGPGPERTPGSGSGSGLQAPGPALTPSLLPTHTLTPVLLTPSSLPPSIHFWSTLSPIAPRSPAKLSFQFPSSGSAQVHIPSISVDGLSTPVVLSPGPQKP
# In short: as §1
# [3] = target: T3, GABPA (Homo sapiens, UniProt Q06546 1-454); settings: protein: recombinant; tags: N-terminal GST; dsDNA, one strand shown
# T3 sequence: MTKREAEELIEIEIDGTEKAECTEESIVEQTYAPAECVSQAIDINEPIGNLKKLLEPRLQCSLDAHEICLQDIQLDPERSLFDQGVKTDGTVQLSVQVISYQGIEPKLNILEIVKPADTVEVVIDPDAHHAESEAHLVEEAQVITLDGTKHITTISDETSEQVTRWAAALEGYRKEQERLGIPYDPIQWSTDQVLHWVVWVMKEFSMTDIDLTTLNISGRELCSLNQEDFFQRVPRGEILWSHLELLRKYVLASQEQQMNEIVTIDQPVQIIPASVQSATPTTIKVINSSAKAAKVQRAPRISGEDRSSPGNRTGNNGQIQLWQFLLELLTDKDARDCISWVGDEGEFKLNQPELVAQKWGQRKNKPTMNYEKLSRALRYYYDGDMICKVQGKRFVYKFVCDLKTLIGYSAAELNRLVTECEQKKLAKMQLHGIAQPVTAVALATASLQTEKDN
# In short: as §1
# [4] = target: T4, ERG (Homo sapiens, UniProt P11308 1-479); settings: protein: recombinant; tags: N-terminal GST; dsDNA, one strand shown
# T4 sequence: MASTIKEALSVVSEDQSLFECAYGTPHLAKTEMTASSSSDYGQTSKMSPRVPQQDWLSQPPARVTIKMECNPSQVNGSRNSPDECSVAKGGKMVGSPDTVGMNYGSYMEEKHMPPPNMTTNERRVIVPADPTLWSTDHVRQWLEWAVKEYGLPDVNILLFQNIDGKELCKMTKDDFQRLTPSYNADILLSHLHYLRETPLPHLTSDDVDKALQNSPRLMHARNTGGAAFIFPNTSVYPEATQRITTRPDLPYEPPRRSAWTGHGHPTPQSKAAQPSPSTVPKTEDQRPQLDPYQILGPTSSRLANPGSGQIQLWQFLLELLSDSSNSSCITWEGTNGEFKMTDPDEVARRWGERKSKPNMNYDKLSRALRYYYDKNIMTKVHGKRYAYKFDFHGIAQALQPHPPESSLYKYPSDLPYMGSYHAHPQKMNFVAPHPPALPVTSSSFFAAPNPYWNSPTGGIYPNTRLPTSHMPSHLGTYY
# In short: as §1
# [5] = target: ELF1 (Homo sapiens, UniProt P32519 1-619); settings: protein: recombinant; tags: N-terminal GST; dsDNA, one strand shown
# In short: as §1
# [6] = target: T5, EHF (Homo sapiens, UniProt Q9NZC4 1-300); settings: protein: recombinant; tags: N-terminal GST; dsDNA, one strand shown
# T5 sequence: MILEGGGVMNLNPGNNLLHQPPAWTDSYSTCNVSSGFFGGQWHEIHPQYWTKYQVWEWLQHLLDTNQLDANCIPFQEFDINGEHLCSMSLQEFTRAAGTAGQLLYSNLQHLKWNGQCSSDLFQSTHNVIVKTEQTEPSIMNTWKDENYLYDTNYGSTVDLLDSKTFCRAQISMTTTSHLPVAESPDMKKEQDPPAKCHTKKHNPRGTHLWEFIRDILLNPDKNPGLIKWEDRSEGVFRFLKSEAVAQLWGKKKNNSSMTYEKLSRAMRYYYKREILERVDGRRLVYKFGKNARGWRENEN
# In short: as §1
# [7] = target: SPI1 (Homo sapiens, UniProt P17947 1-270); settings: protein: recombinant; tags: N-terminal GST; dsDNA, one strand shown
# In short: as §1
# [8] = target: SPIB (Homo sapiens, UniProt Q01892 1-262); settings: protein: recombinant; tags: N-terminal GST; dsDNA, one strand shown
# In short: as §1
# [9] = target: T6, ELK3 (Homo sapiens, UniProt P41970 1-407); settings: protein: recombinant; tags: N-terminal GST; dsDNA, one strand shown
# T6 sequence: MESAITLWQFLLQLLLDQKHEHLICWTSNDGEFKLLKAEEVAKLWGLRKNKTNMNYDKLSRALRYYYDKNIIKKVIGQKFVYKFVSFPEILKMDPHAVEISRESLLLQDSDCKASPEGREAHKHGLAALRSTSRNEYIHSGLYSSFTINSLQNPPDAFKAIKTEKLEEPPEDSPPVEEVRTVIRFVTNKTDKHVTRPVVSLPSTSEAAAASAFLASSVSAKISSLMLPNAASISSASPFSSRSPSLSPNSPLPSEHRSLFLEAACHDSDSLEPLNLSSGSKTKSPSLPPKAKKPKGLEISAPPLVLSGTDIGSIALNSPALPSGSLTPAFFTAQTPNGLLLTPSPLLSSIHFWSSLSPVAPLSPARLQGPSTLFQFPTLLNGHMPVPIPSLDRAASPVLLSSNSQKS
# In short: as §1
# [10] = target: T7, FEV (Homo sapiens, UniProt Q99581 1-238); settings: protein: recombinant; tags: N-terminal GST; dsDNA, one strand shown
# T7 sequence: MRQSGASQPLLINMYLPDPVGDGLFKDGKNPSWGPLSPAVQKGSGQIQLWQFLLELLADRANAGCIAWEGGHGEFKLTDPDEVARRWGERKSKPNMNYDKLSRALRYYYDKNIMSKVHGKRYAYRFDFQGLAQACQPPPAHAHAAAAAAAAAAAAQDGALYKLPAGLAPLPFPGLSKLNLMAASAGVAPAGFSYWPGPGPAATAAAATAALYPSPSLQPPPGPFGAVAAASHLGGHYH
# In short: as §1
# [11] = target: ETV5 (Homo sapiens, UniProt P41161 1-510); settings: protein: recombinant; tags: N-terminal GST; dsDNA, one strand shown
# In short: as §1
# [12] = target: HSF1 (Homo sapiens, UniProt Q00613 1-529); settings: protein: recombinant; tags: N-terminal GST; chain copies: 3; dsDNA, one strand shown
# In short: as §1
# [13] = target: T8, SPIC (Homo sapiens, UniProt Q8N5J4 1-248); settings: protein: recombinant; tags: N-terminal GST; dsDNA, one strand shown
# T8 sequence: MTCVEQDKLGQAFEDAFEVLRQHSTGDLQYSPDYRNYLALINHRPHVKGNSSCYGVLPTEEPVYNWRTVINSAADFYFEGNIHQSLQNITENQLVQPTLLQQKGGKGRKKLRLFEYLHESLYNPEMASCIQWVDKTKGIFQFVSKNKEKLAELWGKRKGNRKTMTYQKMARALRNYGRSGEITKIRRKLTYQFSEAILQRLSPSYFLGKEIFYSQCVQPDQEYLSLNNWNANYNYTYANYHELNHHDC
# In short: as §1
# [14] = target: ELF4 (Homo sapiens, UniProt Q99607 1-663); settings: protein: recombinant; tags: N-terminal GST; dsDNA, one strand shown
# In short: as §1
# [15] = target: T9, ELK4 (Homo sapiens, UniProt P28324-2 1-405); settings: protein: recombinant; tags: N-terminal GST; dsDNA, one strand shown
# T9 sequence: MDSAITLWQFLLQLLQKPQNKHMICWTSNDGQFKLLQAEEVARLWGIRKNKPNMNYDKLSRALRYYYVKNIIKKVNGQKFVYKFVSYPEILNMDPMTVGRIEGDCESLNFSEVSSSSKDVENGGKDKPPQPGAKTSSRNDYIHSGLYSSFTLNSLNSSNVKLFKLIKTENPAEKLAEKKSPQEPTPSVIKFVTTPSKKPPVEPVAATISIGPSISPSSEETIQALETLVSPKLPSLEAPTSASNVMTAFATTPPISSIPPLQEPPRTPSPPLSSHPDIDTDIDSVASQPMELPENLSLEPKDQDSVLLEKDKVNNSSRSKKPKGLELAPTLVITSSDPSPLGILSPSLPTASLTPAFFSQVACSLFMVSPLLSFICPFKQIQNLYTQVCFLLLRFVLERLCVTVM
# In short: as §1
# [16] = target: T10, ETV2 (Homo sapiens, UniProt O00321 1-342); settings: protein: recombinant; tags: N-terminal GST; dsDNA, one strand shown
# T10 sequence: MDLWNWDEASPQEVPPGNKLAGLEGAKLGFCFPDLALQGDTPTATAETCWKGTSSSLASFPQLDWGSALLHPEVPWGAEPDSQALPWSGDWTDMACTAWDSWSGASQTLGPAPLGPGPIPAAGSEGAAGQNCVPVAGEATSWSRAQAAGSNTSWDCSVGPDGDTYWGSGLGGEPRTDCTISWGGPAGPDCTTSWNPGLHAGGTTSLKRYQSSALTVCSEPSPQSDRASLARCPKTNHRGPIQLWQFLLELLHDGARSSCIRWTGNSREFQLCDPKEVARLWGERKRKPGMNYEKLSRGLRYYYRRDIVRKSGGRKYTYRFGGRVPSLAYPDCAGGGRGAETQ
# In short: as §1
# [17] = target: T11, ELF3 (Homo sapiens, UniProt P78545 1-371); settings: protein: recombinant; tags: N-terminal GST; dsDNA, one strand shown
# T11 sequence: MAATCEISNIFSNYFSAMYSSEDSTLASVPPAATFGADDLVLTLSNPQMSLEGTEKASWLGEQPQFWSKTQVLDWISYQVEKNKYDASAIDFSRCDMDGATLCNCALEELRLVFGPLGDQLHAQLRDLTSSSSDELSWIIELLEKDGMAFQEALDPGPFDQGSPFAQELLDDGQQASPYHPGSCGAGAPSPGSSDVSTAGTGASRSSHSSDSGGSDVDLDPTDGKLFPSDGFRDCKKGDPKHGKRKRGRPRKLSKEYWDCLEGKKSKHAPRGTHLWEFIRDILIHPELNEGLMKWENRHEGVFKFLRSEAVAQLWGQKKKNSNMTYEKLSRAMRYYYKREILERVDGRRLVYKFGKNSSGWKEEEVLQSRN
# In short: as §1
# [18] = target: CRX (Homo sapiens, UniProt O43186 1-299); settings: protein: recombinant; tags: N-terminal GST; dsDNA, one strand shown
# In short: as §1
# [19] = target: ETV1 (Homo sapiens, UniProt P50549 1-477); settings: protein: recombinant; tags: N-terminal GST; dsDNA, one strand shown
# In short: as §1
# HSF1, sequence (Q00613 whole entry): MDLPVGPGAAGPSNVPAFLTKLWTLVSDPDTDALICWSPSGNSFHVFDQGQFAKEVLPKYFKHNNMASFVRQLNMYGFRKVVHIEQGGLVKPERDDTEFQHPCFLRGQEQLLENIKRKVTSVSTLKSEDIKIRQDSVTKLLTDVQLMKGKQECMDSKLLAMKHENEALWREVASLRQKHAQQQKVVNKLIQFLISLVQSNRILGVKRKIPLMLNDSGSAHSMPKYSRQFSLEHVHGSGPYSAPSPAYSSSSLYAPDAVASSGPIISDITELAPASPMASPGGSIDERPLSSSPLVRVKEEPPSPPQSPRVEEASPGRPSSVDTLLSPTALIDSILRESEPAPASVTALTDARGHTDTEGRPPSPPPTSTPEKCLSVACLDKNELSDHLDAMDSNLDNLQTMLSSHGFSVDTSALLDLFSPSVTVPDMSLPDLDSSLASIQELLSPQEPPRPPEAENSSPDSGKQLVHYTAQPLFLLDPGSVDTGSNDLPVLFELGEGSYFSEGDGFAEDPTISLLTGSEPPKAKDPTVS
# ETV1, sequence (P50549 whole entry): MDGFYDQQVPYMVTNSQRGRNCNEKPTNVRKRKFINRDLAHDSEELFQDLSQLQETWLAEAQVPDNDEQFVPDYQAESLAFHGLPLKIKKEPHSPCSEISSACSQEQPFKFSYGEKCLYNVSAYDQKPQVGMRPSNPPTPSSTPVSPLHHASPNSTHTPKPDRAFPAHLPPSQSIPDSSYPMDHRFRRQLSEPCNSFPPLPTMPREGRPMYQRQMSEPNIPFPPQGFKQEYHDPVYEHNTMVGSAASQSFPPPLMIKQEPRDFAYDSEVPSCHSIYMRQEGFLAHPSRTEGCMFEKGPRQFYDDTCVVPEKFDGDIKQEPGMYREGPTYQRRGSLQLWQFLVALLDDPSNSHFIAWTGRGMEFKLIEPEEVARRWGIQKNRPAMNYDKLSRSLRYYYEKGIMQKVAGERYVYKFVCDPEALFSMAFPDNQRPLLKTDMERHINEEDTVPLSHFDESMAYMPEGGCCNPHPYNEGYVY
# CRX, sequence (O43186 whole entry): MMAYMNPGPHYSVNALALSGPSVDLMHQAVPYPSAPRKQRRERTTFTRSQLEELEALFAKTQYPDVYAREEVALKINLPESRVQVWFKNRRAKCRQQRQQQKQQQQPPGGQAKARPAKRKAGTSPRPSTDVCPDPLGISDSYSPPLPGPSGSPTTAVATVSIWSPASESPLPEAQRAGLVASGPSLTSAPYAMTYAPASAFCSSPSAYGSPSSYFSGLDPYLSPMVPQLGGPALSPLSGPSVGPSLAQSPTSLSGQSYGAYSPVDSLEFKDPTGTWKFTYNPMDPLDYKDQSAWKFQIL
# ELF1, sequence (P32519 whole entry): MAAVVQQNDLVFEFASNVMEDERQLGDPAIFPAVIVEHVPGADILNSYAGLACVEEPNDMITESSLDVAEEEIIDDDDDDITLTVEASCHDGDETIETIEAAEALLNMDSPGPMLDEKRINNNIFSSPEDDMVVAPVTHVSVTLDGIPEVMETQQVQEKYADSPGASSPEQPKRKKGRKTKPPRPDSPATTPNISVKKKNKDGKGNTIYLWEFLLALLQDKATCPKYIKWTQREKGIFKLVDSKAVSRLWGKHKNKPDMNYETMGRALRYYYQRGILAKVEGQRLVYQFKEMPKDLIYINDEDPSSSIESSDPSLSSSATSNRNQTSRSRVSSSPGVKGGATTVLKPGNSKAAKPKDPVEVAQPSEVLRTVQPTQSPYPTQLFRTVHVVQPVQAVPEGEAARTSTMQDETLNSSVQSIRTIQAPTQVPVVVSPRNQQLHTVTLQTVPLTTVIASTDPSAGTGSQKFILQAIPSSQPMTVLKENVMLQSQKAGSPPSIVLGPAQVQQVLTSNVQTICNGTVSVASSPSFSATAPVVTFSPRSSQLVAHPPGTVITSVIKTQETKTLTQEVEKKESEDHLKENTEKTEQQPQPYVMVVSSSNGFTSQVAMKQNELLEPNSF
# ELF4, sequence (Q99607 whole entry): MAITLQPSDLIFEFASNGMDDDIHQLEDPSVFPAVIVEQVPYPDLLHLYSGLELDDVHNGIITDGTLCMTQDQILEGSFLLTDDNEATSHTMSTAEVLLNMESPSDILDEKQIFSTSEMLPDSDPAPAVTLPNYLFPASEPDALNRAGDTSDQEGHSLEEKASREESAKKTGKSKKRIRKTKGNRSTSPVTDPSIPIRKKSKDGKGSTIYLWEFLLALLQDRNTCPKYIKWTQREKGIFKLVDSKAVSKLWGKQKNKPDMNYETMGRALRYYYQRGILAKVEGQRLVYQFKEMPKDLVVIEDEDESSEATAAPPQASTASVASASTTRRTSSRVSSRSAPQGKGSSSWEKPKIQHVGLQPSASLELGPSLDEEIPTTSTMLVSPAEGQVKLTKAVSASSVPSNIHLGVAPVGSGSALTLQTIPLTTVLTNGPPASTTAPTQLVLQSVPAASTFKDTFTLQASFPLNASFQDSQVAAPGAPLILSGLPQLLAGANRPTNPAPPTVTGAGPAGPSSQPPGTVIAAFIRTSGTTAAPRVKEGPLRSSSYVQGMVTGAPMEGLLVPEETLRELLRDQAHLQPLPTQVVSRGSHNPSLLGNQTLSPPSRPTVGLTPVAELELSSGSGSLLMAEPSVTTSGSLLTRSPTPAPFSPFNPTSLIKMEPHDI
# ETV5, sequence (P41161 whole entry): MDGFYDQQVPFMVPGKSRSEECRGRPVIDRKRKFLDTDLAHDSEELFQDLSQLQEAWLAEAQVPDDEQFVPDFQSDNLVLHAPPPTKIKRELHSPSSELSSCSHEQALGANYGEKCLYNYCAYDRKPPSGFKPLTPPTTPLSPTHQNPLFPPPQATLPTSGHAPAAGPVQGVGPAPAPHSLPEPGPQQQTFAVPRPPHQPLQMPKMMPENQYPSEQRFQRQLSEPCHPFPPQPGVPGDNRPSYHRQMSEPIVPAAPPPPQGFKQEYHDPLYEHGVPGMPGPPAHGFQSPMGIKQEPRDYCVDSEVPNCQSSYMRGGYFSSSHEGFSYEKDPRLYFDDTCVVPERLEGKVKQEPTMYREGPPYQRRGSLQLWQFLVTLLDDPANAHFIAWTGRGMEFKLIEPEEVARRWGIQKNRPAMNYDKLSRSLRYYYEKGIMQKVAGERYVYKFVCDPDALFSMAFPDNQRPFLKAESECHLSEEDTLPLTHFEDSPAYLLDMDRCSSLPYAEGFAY
# SPIB, sequence (Q01892 whole entry): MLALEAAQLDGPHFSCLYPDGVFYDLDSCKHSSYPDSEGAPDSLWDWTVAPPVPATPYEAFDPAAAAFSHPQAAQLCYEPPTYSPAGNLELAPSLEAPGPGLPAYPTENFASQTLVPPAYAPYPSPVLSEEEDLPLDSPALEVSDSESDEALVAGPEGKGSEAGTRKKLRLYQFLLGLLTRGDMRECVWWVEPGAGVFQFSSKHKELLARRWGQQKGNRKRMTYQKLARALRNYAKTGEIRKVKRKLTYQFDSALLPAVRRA
sequence,measurement,setting,value
CCTAAT,binding signal,[1],"1.32 fold enrichment (6-mer frequency, TF over GST control)"
same,binding signal,[2],"1.12 fold enrichment (6-mer frequency, TF over GST control)"
same,binding signal,[3],"1.29 fold enrichment (6-mer frequency, TF over GST control)"
same,binding signal,[4],"1.34 fold enrichment (6-mer frequency, TF over GST control)"
same,binding signal,[5],"1.39 fold enrichment (6-mer frequency, TF over GST control)"
same,binding signal,[6],"1.28 fold enrichment (6-mer frequency, TF over GST control)"
same,binding signal,[7],"1.34 fold enrichment (6-mer frequency, TF over GST control)"
same,binding signal,[8],"1.44 fold enrichment (6-mer frequency, TF over GST control)"
same,binding signal,[9],"1.29 fold enrichment (6-mer frequency, TF over GST control)"
same,binding signal,[10],"1.32 fold enrichment (6-mer frequency, TF over GST control)"
same,binding signal,[11],"1.31 fold enrichment (6-mer frequency, TF over GST control)"
same,binding signal,[12],"1.75 fold enrichment (6-mer frequency, TF over GST control)"
same,binding signal,[13],"1.33 fold enrichment (6-mer frequency, TF over GST control)"
same,binding signal,[14],"1.26 fold enrichment (6-mer frequency, TF over GST control)"
same,binding signal,[15],"1.24 fold enrichment (6-mer frequency, TF over GST control)"
same,binding signal,[16],"1.44 fold enrichment (6-mer frequency, TF over GST control)"
same,binding signal,[17],"1.52 fold enrichment (6-mer frequency, TF over GST control)"
same,binding signal,[18],"2.61 fold enrichment (6-mer frequency, TF over GST control)"
same,binding signal,[19],"1.38 fold enrichment (6-mer frequency, TF over GST control)"

# — paper PMC7862700, “An all-to-all approach to the identification of sequence-specific readers for epigenetic DNA modifications on cytosine”
